Assay results reported in the supplement of paper PMC12067926.

Experiments:
Experiment in all cases: relative growth (AUC of 72 h growth curve relative to DMSO control, dAUC) (ratio); higher = more growth (less inhibition), active = hit call of the paper
Conditions in all cases: 20 µM;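 active = growth AUC significantly below the DMSO wells by Dunnett test; inactive = the rest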
[1] = test system: Aeromonas 1 (Aeromonas sp. AE235)
How it was run: (§1)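 For relative growth (dAUC), the spline-integrated area under the growth curve was divided by the mean of the DMSO controls. Results were averaged over three biological replicates. Each replicate used a 1:100 dilution, into 96-well plates holding each chemical at 20 µM (1% DMSO), of isolates from Icelandic stream sediments and Silwood Park soil or whole sediment communities that had been grown to carrying capacity in Luria–Bertani medium. Plates were shaken briefly before each hourly A600 reading over 72 h.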

[2] = test system: Aeromonas 2 (Aeromonas sobria)
How it was run: as §1

[3] = test system: Aeromonas 3 (Aeromonas popoffii)
How it was run: as §1

[4] = test system: Argrobacterium 1 (Agrobacterium sp.)
How it was run: as §1

[5] = test system: Arthrobacter 1 (Arthrobacter humicola)
How it was run: as §1

[6] = test system: Arthrobacter 2 (Arthrobacter humicola)
How it was run: as §1

[7] = test system: Arthrobacter 3 (Arthrobacter sp.)
How it was run: as §1

Community 10 = test system: Community 10
How it was run: as §1

Community 4 = test system: Community 4
How it was run: as §1

Community 6 = test system: Community 6
How it was run: as §1

Community 7 = test system: Community 7
How it was run: as §1

Community 8 = test system: Community 8
How it was run: as §1

Community 9 = test system: Community 9
How it was run: as §1

[8] = test system: Flavobacterium 1 (Flavobacterium glaciei)
How it was run: as §1

[9] = test system: Flavobacterium 2 (Flavobacterium succinicans)
How it was run: as §1

[10] = test system: Hymenobacter 1 (Hymenobacter glaciei)
How it was run: as §1

[11] = test system: Microbacterium 1 (Microbacterium arborescens)
How it was run: as §1

[12] = test system: Neobacillus 1 (Neobacillus soli)
How it was run: as §1

[13] = test system: Oryzobacter 1 (Oryzobacter terrae)
How it was run: as §1

[14] = test system: Paenibacillus 1 (Paenibacillus castaneae)
How it was run: as §1

Measured: relative growth

Cc1ccc(/N=C/N(C)/C=N/c2ccc(C)cc2C)c(C)c1
inactive: [1] 0.991 | [2] 0.995 | [3] 1 | [4] 0.984 | [5] 0.964 | [6] 0.821 | [7] 1.04 | Community 10 0.922 | Community 4 0.905 | Community 6 0.969 | Community 7 1.16 | Community 8 1.05 | Community 9 0.961 | [8] 1.02 | [9] 1 | [10] 1.04 | [11] 1.05 | [12] 0.964 | [13] 1.03 | [14] 0.969

CNC(=O)ON=C(C)SC
inactive: [1] 0.953 | [2] 0.974 | [3] 1.01 | [4] 0.974 | [5] 0.962 | [6] 1.01 | [7] 0.971 | Community 10 1.14 | Community 4 1.09 | Community 6 1.05 | Community 7 0.999 | Community 8 0.942 | Community 9 1.04 | [8] 1.03 | [9] 1.03 | [10] 1.07 | [11] 0.999 | [12] 1.01 | [13] 0.947 | [14] 1.07

CCCN(CCOc1c(Cl)cc(Cl)cc1Cl)C(=O)n1ccnc1
active: [6] 0.209 | [7] 0.352 | [8] 0.335 | [13] 0.236 | [14] 0.59
inactive: [1] 1.02 | [2] 0.971 | [3] 1 | [4] 1.01 | [5] 0.702 | Community 10 0.868 | Community 4 0.934 | Community 6 0.982 | Community 7 0.969 | Community 8 1.02 | Community 9 0.998 | [9] 0.935 | [10] 0.75 | [11] 0.953 | [12] 1.05

CC(C)N1C(=O)N(c2ccccc2)CS/C1=N\C(C)(C)C
inactive: [1] 1.04 | [2] 1.1 | [3] 1.01 | [4] 1.07 | [5] 0.994 | [7] 0.868 | Community 4 1.02 | Community 6 1.02 | Community 7 1.09 | Community 8 1.08 | Community 9 1.03 | [8] 0.891 | [9] 0.947 | [10] 1.06 | [11] 1.07 | [12] 0.906 | [13] 0.973 | [14] 1
active: [6] 0.59

O=C1C2(Cl)C3(Cl)C4(Cl)C(Cl)(Cl)C5(Cl)C3(Cl)C1(Cl)C5(Cl)C24Cl (centres undefined)
active: [2] 0.817 | [5] 0.00606 | [6] 0.00565 | [7] 0.0264 | [8] 0.126 | [10] 0.00946 | [13] 0.00589 | [14] 0.678
inactive: [1] 0.934 | [3] 0.99 | [4] 1.03 | Community 10 0.82 | Community 4 0.858 | Community 6 0.811 | Community 7 1.14 | Community 8 1.02 | Community 9 0.875 | [9] 0.847 | [11] 1.01 | [12] 0.911

O=C1C=C(N(Cc2ccc(Cl)nc2)CC(F)F)CO1
inactive: [1] 0.953 | [2] 0.967 | [3] 0.978 | [4] 0.974 | [5] 1.05 | [6] 1.08 | [7] 1.01 | Community 10 0.814 | Community 4 1.01 | Community 6 0.923 | Community 7 0.945 | Community 8 0.997 | Community 9 0.992 | [8] 1.09 | [9] 0.993 | [10] 1.1 | [11] 1.04 | [12] 1.02 | [13] 1.11 | [14] 0.899

COCC(C)N(C(=O)CCl)c1c(C)csc1C (centres undefined)
inactive: [1] 0.991 | [2] 0.984 | [3] 0.964 | [4] 1.02 | [5] 0.907 | [6] 0.814 | [7] 1.05 | Community 10 0.97 | Community 4 0.913 | Community 6 0.975 | Community 7 0.996 | Community 8 1.01 | Community 9 1.01 | [8] 0.948 | [9] 1.01 | [10] 0.962 | [11] 1.04 | [12] 0.98 | [13] 0.982 | [14] 0.961

CNC(=O)c1cc(Cl)cc(C)c1NC(=O)c1cc(Br)nn1-c1ncccc1Cl
inactive: [1] 1.01 | [2] 1.05 | [3] 1.03 | [4] 0.963 | [5] 1.08 | [6] 0.758 | [7] 1.02 | Community 10 1.14 | Community 4 1.09 | Community 6 1.07 | Community 7 1.02 | Community 8 1.04 | Community 9 1.09 | [8] 1 | [9] 1.03 | [10] 1.13 | [11] 0.975 | [12] 1.04 | [13] 0.99 | [14] 1.09

CC1(C)C(C(=O)OC(C#N)c2cccc(Oc3ccccc3)c2)C1(C)C (centres undefined)
inactive: [1] 0.986 | [2] 0.989 | [3] 1.08 | [4] 1.09 | [5] 1.1 | [6] 0.685 | [7] 0.704 | Community 10 0.908 | Community 4 1 | Community 6 1.03 | Community 7 1.09 | Community 8 1.02 | Community 9 1.05 | [8] 0.939 | [9] 0.946 | [10] 1.02 | [11] 1.03 | [12] 0.932 | [13] 1.14 | [14] 0.918

O=C(NC(=O)c1c(F)cccc1F)Nc1ccc(Cl)cc1
inactive: [1] 1.01 | [2] 1.01 | [3] 0.986 | [4] 1.04 | [5] 0.955 | [6] 0.985 | [7] 1.09 | Community 10 0.795 | Community 4 0.924 | Community 6 0.996 | Community 7 0.985 | Community 8 1.06 | Community 9 1.05 | [8] 0.844 | [9] 0.949 | [10] 0.917 | [11] 1.03 | [12] 0.942 | [13] 1.04 | [14] 0.957

CCC(=O)Nc1ccc(Cl)c(Cl)c1
inactive: [1] 0.948 | [2] 0.953 | [3] 0.955 | [4] 0.923 | [5] 1.12 | [6] 1 | [7] 1.02 | Community 10 0.919 | Community 4 1.07 | Community 6 1.01 | Community 7 0.951 | Community 8 1.06 | Community 9 1.03 | [8] 1.02 | [9] 0.965 | [10] 0.981 | [11] 1.02 | [12] 0.962 | [13] 1.02 | [14] 0.968

COP(=S)(OC)Oc1ccc(SC)c(C)c1
inactive: [1] 1.02 | [2] 0.974 | [3] 1.03 | [4] 1.05 | [5] 1.17 | [6] 0.942 | [7] 1.01 | Community 10 0.993 | Community 4 0.985 | Community 6 1.05 | Community 7 0.973 | Community 8 1 | Community 9 1.02 | [8] 0.934 | [9] 0.998 | [10] 1.01 | [11] 0.99 | [12] 0.955 | [13] 1.02 | [14] 1.02
